Potency and affinity values are given separately. Active and inactive are the calls of the source.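 Rule for the calls: active = compounds lowering cell ATP signal with a fitted half-effect dose at most twice the top valid dose; inconclusive = flat curve with 30 to 70% signal loss, or bad fit; inactive = wrong direction, flat within 30%, or weaker than limit.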

The nature of this assay: viability loss in HEK293 kidney cells – cell-based, cherry-picks, set 5, cytotoxicity control, dose response (AID 1053117).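 Note: more negative means greater loss of ATP signal and more cytotoxicity.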 Conditions: HEK293T viability, CellTiter-Glo ATP luminescence, 72 h; series mostly up to 26 µM. (In general: In ATP-based viability assays light output follows the ATP content of the culture.)
As to `C[C@H](CO)N1C[C@H](C)[C@H](CN(C)Cc2ccc(-c3ccccc3)cc2)Oc2ccc(NC(=O)C3CCCCC3)cc2C1=O`, the call was inactive.

Turning to `CC(C)NC(=O)N(C)C[C@H]1Oc2ccc(NC(=O)CCN3CCOCC3)cc2C(=O)N([C@H](C)CO)C[C@@H]1C`, the result was inactive.

Turning to `C[C@@H](O)C#Cc1ccc2c(c1)O[C@@H](CN(C)C)[C@@H](C)CN([C@@H](C)CO)S2(=O)=O`, the result was inactive.

On to `Cc1ccc(N(CC(=O)NCc2ccco2)S(=O)(=O)c2ccccc2)cc1`, for which the call was inactive.

Consider `C[C@H]1CN([C@@H](C)CO)C(=O)c2cc(NC(=O)C3CCCCC3)ccc2O[C@H]1CN(C)Cc1ccc(-c2ccccc2)cc1`, for which the call was inactive.

As for `C[C@H]1CN([C@@H](C)CO)C(=O)c2cc(NC(=O)CCCN(C)C)ccc2O[C@H]1CN(C)Cc1ccc(-c2ccccc2)cc1`, the outcome was inactive.

With `O=C(c1cccnc1)N1C[C@H]2[C@@H](c3ccccc31)[C@H](CO)N2CC1CCCC1`, the compound was called inactive.

Turning to `C[C@@H]1CN([C@H](C)CO)C(=O)c2cc(-c3ccccc3)cnc2O[C@@H]1CN(C)Cc1ccccc1`, the compound was called inactive.

As for `O=C(OCC(O)C(O)COC(=O)c1ccccc1)c1ccccc1` (stereo not drawn), the compound was called inactive.

As to `CC(NC(=O)CSc1ccc(S(=O)(=O)N2CCOCC2)cn1)c1ccc(Cl)cc1Cl` (stereo not drawn), the outcome was inactive.

Regarding `C[C@H](O)C#Cc1ccc2c(c1)O[C@H](CN(C)C)[C@H](C)CN([C@H](C)CO)S2(=O)=O`, the outcome was inactive.

Consider `COc1ccc(C)cc1N(CC(=O)Nc1cccc(N(C)S(C)(=O)=O)c1)S(C)(=O)=O`, for which the outcome was inactive.

As to `COc1ccccc1N(CC(=O)N(CC(C)C)CC(C)C)S(=O)(=O)c1cccs1`, the compound was classed as inactive.

Consider `CCN1CCN(C(c2ccccc2)c2nnnn2Cc2ccccc2)CC1` (stereo not drawn), for which the outcome was inactive.

On to `O=c1c2cc(N3CCOCC3)ccc2[nH]c(=S)n1Cc1ccc(Cl)cc1`, for which the call was inactive.

`COC(=O)C[C@H]1CC[C@@H]2[C@H](COc3ccc(NC(=O)Cc4cccs4)cc3C(=O)N2C)O1`: the call was inactive.

Take `CC(C)(C)[S@@](=O)N1Cc2cc(C(=O)NCc3ccccc3F)nc(-c3cccc(-c4cncnc4)c3)c2[C@H]1CCO`: the outcome was inactive.

With `COc1ccc(CN(C2CCCC2)S(=O)(=O)c2ccc(-n3cnnn3)cc2)cc1OC`, the compound was called inactive.

For the compound `CCOC(=O)c1nnn(-c2ccc(OC)cc2)c1N`, the compound was classed as inactive.

In the case of `N#C[C@@H]1[C@H](c2ccccc2C2=CCCCC2)[C@@H](CO)N1S(=O)(=O)c1ccccc1`, the result was inactive.

For the compound `O=C(Nc1ccccc1F)N1C[C@@H]2[C@H](c3ccccc31)[C@@H](CO)N2C(=O)C1CC1`, the call was inactive.

As to `C[C@@H]1CN([C@H](C)CO)C(=O)c2cc(-c3ccccc3)cnc2O[C@H]1CN(C)Cc1ccccc1`, the compound was called inactive.

As for `Cn1cnc(S(=O)(=O)N2CCN(c3ccccc3)CC2)c1`, the call was inactive.

On to `O=C(C[C@@H]1C[C@@H]2c3cc(NC(=O)c4ccc5c(c4)OCO5)ccc3O[C@@H]2[C@@H](CO)O1)NCc1ccc(Oc2ccccc2)cc1`, for which the call was inactive.

For `C[C@@H]1CN([C@@H](C)CO)C(=O)c2cc(NC(=O)CCCN(C)C)ccc2O[C@@H]1CN(C)Cc1ccc(-c2ccccc2)cc1`, the call was inactive.

Regarding `Cc1ccc(Nc2nnc(SCc3ccccc3)s2)cc1`, the compound was classed as inactive.

`COc1ccc(Cl)cc1NC(=O)CSc1nc(Nc2ccccc2)nc(N2CCOCC2)n1`: the result was inactive.

As for `C[C@@H]1CN([C@@H](C)CO)C(=O)c2cc(-c3ccccc3)cnc2O[C@@H]1CN(C)Cc1ccccc1`, the result was inactive.

For the compound `C[C@@H]1CN([C@@H](C)CO)C(=O)c2cc(-c3ccccc3)cnc2O[C@H]1CN(C)C(=O)c1cccc(F)c1`, the compound was called inactive.

On to `COCC(=O)Nc1ccc2c(c1)C(=O)N(C)[C@@H]1CC[C@@H](CC(=O)NCc3ccccc3Cl)O[C@@H]1CO2`, for which the compound was classed as inactive.

On to `O=S(=O)(c1ccccc1F)N1CC[C@@H]2[C@H](CO)Nc3ccc(-c4cccc(F)c4)cc3[C@@H]21`, for which the call was inactive.

As to `COCC(=O)Nc1ccc2c(c1)C(=O)N(C)[C@H]1CC[C@@H](CC(=O)NCc3ccccc3Cl)O[C@@H]1CO2`, the outcome was inactive.

Consider `Cc1cccc(NC(=O)Nc2ccc(S(=O)(=O)Nc3onc(C)c3C)cc2)c1`, for which the outcome was inactive.
